# From PubChem
# Shown are actives, neighbours in structure and some others; about 2.2% of the full set was active somewhere.
# Nrf2 activator: activators of Nrf2 (ARE) signaling; AREc32 ARE-luciferase reporter (MCF7-derived line), luminescence, 24 h; AID 624171; Potency, µM (titrated, usually from 46.1 µM), for the others: at the highest dose activation, most hits filed as activators; 0.31% of 410,000 active; note: % of control where 0% means no effect; nearly all actives have a fitted effect of over 65% in size
#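 AREc32_Fluc, 1000 cells/well, OPTI-MEM + 5% FBS, o/n 37 deg C 5% CO2; 23 nL cpd by pin tool, 24 hr; Steady-Glo 30 min RT, luminescence.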
# Pin1 inh: blocks the human prolyl isomerase Pin1. Q13526. Pin1 FP peptide displacement, HiFluor488, 10 min. Potency, µM (top dose mostly 115 µM), inactives show at the highest dose activity, negative = inhibition, most hits filed as inhibitors. 0.009% of 390,000 active. AID 504891; active = well fitted inhibition curve with a large enough effect in the polarisation, with a control signal flat, not every such curve was filed as active; inconclusive = small, poorly fitted or top-dose-only effect, or effect the other way, or a change in a side signal; inactive = no such curve, though single readings can be large or run the other way; the % refers to the polarisation; note: % is set by controls: 0 for no effect and ±100 for the full control effect
# Target sequence (Q13526 whole entry, looked up): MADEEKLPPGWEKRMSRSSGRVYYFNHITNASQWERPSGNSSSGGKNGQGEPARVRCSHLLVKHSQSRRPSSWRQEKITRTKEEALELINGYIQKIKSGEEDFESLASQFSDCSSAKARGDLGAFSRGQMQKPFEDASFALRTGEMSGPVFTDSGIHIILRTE
# A549 tox: A549 cytotoxicity, counter-screen for Nrf2 inhibitors | Potency, µM (doses to about 46 µM), without a hit: top-dose activity change, negative = cytotoxicity, actives largely listed as inhibitors | AID 504648 | 0.16% of 390,000 active | A549 ARE-Fluc cells, CellTiter-Fluor viability, 18-24 h; note: % is set by controls: 0 for no effect and ±100 for the full control effect
#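 Cytotoxicity counterscreen: CellTiter-Fluor fluorescence was measured in A549 ARE_Fluc cells after 18-24 h of compound exposure in a concentration series. The subsequent BugLite luminescent read reports ARE-luciferase activity.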
# Nrf2 inh: Nrf2 pathway inhibition; A549 ARE-Fluc reporter, luciferase luminescence, 18-24 h; Potency, µM (top dose mostly 46 µM), without a hit: at the top dose activity change, negative = inhibition, actives largely listed as inhibitors; 2.1% of 360,000 active; AID 504444; note: % is set by controls: 0 for no effect and ±100 for the full control effect; nearly all actives have a fitted effect of over 60% in size
#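 Two sequential reads on A549 ARE_Fluc cells exposed to compound for 18-24 h: a CellTiter-Fluor fluorescence read for viability, then a luciferase luminescence read for Nrf2/ARE activity.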
# * hit, by the source's call; ? = inconclusive; · = no result given; [ ] = dose if it differs, or a comment. Unless noted, calls come from the whole dose curve; as a rule, active = well fitted curve in the direction sought with a large enough effect; inconclusive = small, poorly fitted or top-dose-only effect, or another doubt; inactive = no such curve, though single readings can be large; an effect the other way counts as inactive or inconclusive. Potency is the fitted concentration of half-maximal effect.
SMILES,Nrf2 activator,Pin1 inh,A549 tox,Nrf2 inh
O=C(O)c1cc2ccccc2c(N=Nc2cccnc2)c1O,22%,?,?,18µM*
CCC(=O)N1CCc2cc(Br)cc(S(=O)(=O)N3CCC(C(=O)Nc4cccc(C)c4)CC3)c21,-1%,6%,-8%,8.2µM*
COc1cc(OC)cc(-n2c(=O)c3ccccc3n(CC(=O)NCCc3ccc(OC)c(OC)c3)c2=O)c1,0%,3%,-13%,-5%[9.27 µM]
COc1ccc(Cn2c(C(=O)O)c(CNCc3cccs3)c3ccc(C)cc32)cc1,6%,4%,?,-22%
Cc1[nH]c2ccccc2c(=O)c1C(=O)/C=C/c1ccccc1,?,2%,?,18µM*
Cc1ccc(-n2nc3c(N4CCC(C(=O)NCc5ccccc5C)CC4)nnc(C)c3c2C)cc1,10%,56%,?,?
O=C(CSc1ccc(-c2cccs2)nn1)Nc1ccccc1,5%,24%,0%,18µM*
O=c1c2ccccc2nc(-c2ccc(Cl)cc2)n1CCCOc1ccccc1F,7%,-1%,0%,-5%
CCc1c2c(nc3ccc4c(c13)OCCO4)-c1nc3ccccc3c(=O)n1C2,·,-4%,3%,0.26µM*
COC(=O)c1[nH]c2ccc(C)cc2c1NC(=O)CN1CCN(c2ccccc2)CC1,0%,0%,-19%,18µM*
CCOC(=O)c1ccc(N2C(=O)C3C(C2=O)C(C(=O)c2ccc(Cl)cc2)N2CCCC32)cc1 (stereo not drawn),14µM*,?,-16%,14%
Cc1ccc(/C=C/S(=O)(=O)Nc2ccc(C)cc2)cc1,0%,-13%,-4%,0%
COC(=O)/C=C1/S/C(=N/N=C/c2ccco2)NC1=O,10µM*,0%,-20%,-5%
CCOc1ccc(-c2nnc(N3CCCCC3)c3ccccc23)cc1,-1%,-6%,-28%,26µM*
C(=C\c1ccccn1)/c1ccccn1,5%,5%,-3%,26%
COC(=O)c1scc(C)c1NC(=O)C(Cl)c1ccccc1 (stereo not drawn),13µM*,0%,2%,4%
CC(=O)c1ccc(N2CCN(C(=O)C3CCN(S(=O)(=O)c4ccc5c(c4)CC(C)N5C(C)=O)CC3)CC2)cc1 (stereo not drawn),3%,5%,-1%,15µM*
Cc1ccc(S(=O)(=O)N2CCN(C(=O)c3ccc(COc4ccccc4)o3)CC2)cc1,0%,14%,-4%,23µM*
COc1ccc(-c2nnc(NC(=O)c3ccc(S(=O)(=O)N4COCC4(C)C)cc3)o2)cc1,0%,2%,-21%,18µM*
CCOc1ccc(-c2n[nH]c3c2C(c2cccs2)N(c2ccc(Br)cc2)C3=O)cc1 (stereo not drawn),0%,5%,-24%,23µM*
COc1ccccc1N1CCN(C(=O)c2sc3ncnc(N4CCN(c5ccccn5)CC4)c3c2C)CC1,-1%,5%,-8%,?
Cc1ccc(C(=O)Nc2ccc(N3CCOCC3)cc2)cc1S(=O)(=O)N1CCCCC1,0%,0%,3%,?
COc1ccc(-c2c(C3C4C=CCC(C)C4C(=O)N3Cc3ccccc3)ccc3ccccc23)cc1 (stereo not drawn),·,0%,-6%,21µM*
CCOC(=O)c1c(C)[nH]c(C)c1C(=O)COC(=O)/C=C/c1cccc(Cl)c1,16%,1%,-4%,-3%
Cc1cccc(COCC(Cc2ccccc2)N2CCN(C(=O)c3cccc(Cl)c3)CCC2=O)c1 (stereo not drawn),5%,-4%,?,21µM*
SMILES,Nrf2 activator,Pin1 inh,A549 tox,Nrf2 inh
O=C1C(=Cc2ccc(Br)o2)C(=O)c2ccccc21,0%,3µM*,-16%,-7%
COc1ccc([N+](=O)[O-])cc1NC(=S)NC(NC(=O)C(c1ccccc1)c1ccccc1)C(Cl)(Cl)Cl (stereo not drawn),0%,14%,?,15µM*
Clc1ccc(-c2ccnc(-n3cccc3)n2)s1,?,3%,4%,21%
COc1ccc(F)cc1CSc1nnnn1-c1ccc(O)cc1,3%,-1%,-9%,8%
Cc1ccccc1OCCCCn1cnc2ccccc21,2%,-5%,-2%,6.5µM*
O=S1(=O)N=C(Sc2ccc3c(c2)OCCO3)c2ccccc21,·,-8%,0%,-30%
Cc1ccc(CN2CCCn3nc(C(=O)NCc4ccc(N(C)C)cc4)cc3C2=O)cc1,0%,-1%,-6%,·
Cc1cccc(OCC(=O)Nc2nnc(-c3ccco3)s2)c1,7%,17%,0%,?
Cc1nc(NC(=O)c2ccccc2)sc1-c1csc(NCc2ccccc2)n1,3%,22%,-16%,21µM*
Cc1nn(-c2ccc(Cl)cc2)c(=O)c2ccccc12,20%,3%,9%,?
COc1ccc(N(CC(=O)Nc2cccc(Cl)c2C)S(=O)(=O)c2c(C)nn(C)c2C)cc1,0%,-6%,0%,-4%
CN(C)/C=N/c1nc2c(ncn2C2CC(O)C(CO)O2)c(=O)[nH]1 (stereo not drawn),·,-14%,-3%,0%
COC(=O)c1scc(C)c1NC(=O)c1ccccc1F,13µM*,5%,2%,?
CN1CC(c2ccc(Cl)c(Cl)c2)[C@@]2(COc3ccccc3C2=O)[C@@]12C(=O)Nc1ccccc12 (stereo partly drawn),0%,-5%,?,18µM*
Cc1nc2nc(NC(=O)c3ccc(C(C)(C)C)cc3)[nH]n2c(=O)c1C,-1%,1%,2%,24%
COc1ccc(CNc2nc3ccccc3n2Cc2ccc(Cl)cc2)cc1OC,4%,-3%,-16%,23µM*
COc1cc(CC(=O)Nc2cccc(S(=O)(=O)N(C)c3ccccc3)c2)cc(OC)c1OC,5%,11%,?,15µM*
COc1ccc(-n2sc3c(c2=S)-c2cc(OC)ccc2NC3(C)C)cc1,2%,-9%,-18%,21µM*
COc1ccc(CN(Cc2ccccc2)C(=O)c2ccncc2)cc1COc1ccc(NC(C)=O)cc1,·,-8%,0%,?
COc1cc(Cl)c(NC(=O)CN(C)S(=O)(=O)c2ccc3[nH]c4c(c3c2)CCCC4)c(OC)c1,6%,17%,-1%,23µM*
NNC(=O)c1cc2c(N3CCC(Cc4ccccc4)CC3)ncnc2s1,0%,-3%,-12%,26µM*
COc1ccc(NC(=O)Nc2nnc(-c3ccco3)s2)cc1,13µM*,9%,-5%,?
O=[N+]([O-])c1cc(-c2nc(-c3ccccc3)no2)ccc1NCCc1ccccc1,3%,0%,10%,2%
O=C(NCc1cccc(Cl)c1)NCc1noc2ccccc12,6%,-2%,5%,19%
